A selection: hits, their analogues and other compounds. The true share with any hit is near 7.5%.
FBPA Giardia inh: inhibitors of Giardia lamblia fructose-1,6-bisphosphate aldolase. 290,000 tested, 0.71% active. A8B2U2. AID 2451. Potency, µM (titrated, usually from 59.6 µM), for inactives: top-dose activity, negative = inhibition, most hits filed as inhibitors. purified Giardia FBPA; also: potency is read from the fitted curve at half-maximal effect; nearly all actives have a fitted effect of over 55% in size
Target sequence (A8B2U2 whole entry, looked up): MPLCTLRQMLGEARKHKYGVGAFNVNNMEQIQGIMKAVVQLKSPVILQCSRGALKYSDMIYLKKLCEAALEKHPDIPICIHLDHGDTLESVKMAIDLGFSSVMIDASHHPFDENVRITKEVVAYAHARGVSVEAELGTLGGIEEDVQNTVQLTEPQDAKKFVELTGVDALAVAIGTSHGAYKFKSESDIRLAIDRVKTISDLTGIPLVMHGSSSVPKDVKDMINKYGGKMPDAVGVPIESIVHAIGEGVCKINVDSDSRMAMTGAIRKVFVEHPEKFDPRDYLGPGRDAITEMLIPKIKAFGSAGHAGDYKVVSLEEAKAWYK
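40 nM FBPA preincubated 10 min at RT with compound (up to 57.5 uM final), then substrate plus GAPDH/TPI/NAD/arsenate coupling and diaphorase/resazurin added. Fluorescence read after 20 min at RT, 525/598 nm.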
Vaccinia Venus: vaccinia inhibition (Venus reporter); 330,000 tested, 0.46% active; Vaccinia virus Venus reporter expression, fluorescence; Potency, µM (highest dose often 36.5 µM), for the others: top-dose activity change, negative = inhibition, most hits filed as inhibitors; calls by dose curve; tested in A549 cells; also: potency is read from the fitted curve at half-maximal effect; nearly all actives have a fitted effect of over 30% in size
HCV inh: inhibitors of hepatitis C virus infection; 340,000 tested, 3.4% active; Huh7.5.1 HCVcc-Cre infection, luciferase reporter, 44 h; Potency, µM (series often up to 41.8 µM), for inactives: at the top dose activity change, negative = inhibition, most hits filed as inhibitors; also: potency is read from the fitted curve at half-maximal effect
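Cells (1,000/well) were plated 4 h before compound, then infected with HCVcc-Cre virus (~0.5 moi). After 44 h further culture, infection was read as luciferase luminescence following a 15 min substrate incubation at room temperature.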
FMDV inh: antivirals against foot and mouth disease virus; FMDV antiviral cell-based qHTS; Potency, µM (series often up to 57.9 µM), for the others: at the highest dose activity change, negative = inhibition, actives largely listed as inhibitors; 410,000 tested, 1.2% active; AID 1159524; calls by dose curve; tested in HEK293T cells; also: read-out not given here; potency is read from the fitted curve at half-maximal effect; nearly all actives have a fitted effect of over 45% in size
HCMV antiviral: human cytomegalovirus inhibition. 410,000 tested, 4.5% active. HFF cells, HCMV-luciferase reporter, 72 h; active compounds read low. activity change, negative = inhibition, % at 57.5 µM; in the data active = activity change below about -60%; inconclusive = no clear call, values can overlap the other calls; inactive = above about -39%
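HFF cells seeded 16 h at 37C, treated with compounds, infected with luciferase-reporter HCMV at MOI 1 PFU/cell; luciferase read at 72 h post infection, normalized to buffer-only and Salinomycin controls.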
Vaccinia mCherry: inhibitors of vaccinia virus infection (mCherry reporter signal) | Potency, µM (series often up to 36.5 µM), for inactives: at the top dose activity change, negative = inhibition, most hits filed as inhibitors | 310,000 tested, 0.63% active | Vaccinia virus mCherry reporter infection, fluorescence | AID 720579; calls by dose curve; tested in A549 cells; also: potency is read from the fitted curve at half-maximal effect; nearly all actives have a fitted effect of over 35% in size
Numbers without * were called inactive; ? = inconclusive; · = not tested or not shown. Unless noted, calls follow the shape of the dose curve; as a rule, active = well fitted curve in the direction sought with a large enough effect; inconclusive = small, poorly fitted or top-dose-only effect, or another doubt; inactive = no such curve, though single readings can be large; an effect the other way counts as inactive or inconclusive. % is scaled to controls: 0 for no effect and ±100 for the full control effect.

SMILES | FBPA Giardia inh | Vaccinia Venus | HCV inh | FMDV inh | HCMV antiviral | Vaccinia mCherry
CCc1ccc(NC(=O)CCC(=O)Nc2nnc(C(F)(F)F)s2)cc1 | · | 2.4% | -4.1% | 15.4% | 7.5 | -9.0%
CCOC(=O)C1CCN(c2cc3c(cc2NC(=O)c2ccc(Cl)cc2)n(C)c(=O)n3C)CC1 | · | -10.1% | · | 3.5% | 8.7 | -0.5%
Cc1ccc(Nc2nnc(-c3ccc(C)c(S(N)(=O)=O)c3)c3ccccc23)cc1 | · | -24.1% | · | 23.7% | -17.5 | ?
Cc1c(CCC(=O)O)c(=O)oc2cc3occ(-c4ccc(Br)cc4)c3cc12 | 5.3% | -11.7% | 7.3% | -23.1% | -62.1* | ?
Cc1cc(C)cc(-n2c(-c3ccccc3)c(C)n3c4c(=O)n(C)c(=O)n(C)c4nc23)c1 | · | -6.2% | · | -23.4% | -0.4 | -7.6%
COc1ccc(S(=O)(=O)N2CCCC(C(=O)N3CCN(c4ccccc4)CC3)C2)cc1Cl (stereo not given) | · | -17.8% | ? | 35.5µM* | -8.6 | -11.6%
Nc1ccc(Oc2cccc(Oc3ccc(N)cc3)c2)cc1 | 17.5% | -2.7% | -11.1% | 10µM* | -75.8* | -21.2%

Screens deposited in PubChem by National Center for Advancing Translational Sciences (NCATS).
